# Experimental data taken from PubChem BioAssay.
# “And” between values parts separate entries of the source, which are not always exact repeats. Equal entries are not always repeated. The source made the active and inactive calls. Unless noted, no rule for the calls is given here.
# Assays:
# [1] = tested on: Hepatitis C virus NS3 helicase; experiment: blockers of NS3h binding to ssDNA – biochemical, fluorescence polarization, LOPAC1280 library, primary screen (AID 687035; in the data active = inhibition above about 37%); conditions: Purified HCV NS3 helicase, Cy5-dT15 ssDNA binding fluorescence polarization; stronger effect = higher value; concentration not given here
# [2] = compounds altering Cy5-DNA-NS3h complex signal – biochemical, LOPAC1280, artefact control for HCV NS3 helicase inhibitor project (AID 687037); conditions: Cy5-DNA-NS3h complex fluorescence interference counterscreen
# [3] = tested on: Aerobactin synthetase IucA (Klebsiella pneumoniae); experiment: inhibition of K. pneumoniae IucA enzyme – biochemical, Tocris library, absorbance (AID 1345561); conditions: purified IucA enzyme assay, absorbance (OD) read-out; stronger effect = lower value;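 tested at 8 µM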;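 also: 100% = enzyme without compound and 0% = no enzyme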
# [4] = blockers of cellular phospholipid synthesis – cell-based, LOPAC library, screen 4, primary screen (AID 1347384); conditions: animal cells, phospholipid biosynthesis inhibition screen; at 10 µM
# [5] = MELAS cybrid and Rieske KO viability enhancers – cell-based, MELAS cybrids, Rieske KO mouse fibroblasts, CellTiter-Glo, primary screen (AID 1508586;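 active = mean z-score across replicates of 1.96 or higher in either the MELAS or the Rieske mutant cell line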;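 also: z relative to plate mean and SD of compound and empty wells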); conditions: low glucose
# [6] = galactose survival enhancers in mitochondrial complex I cybrids – cell-based, galactose medium, ATP luminescence, primary screen (AID 1645843;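 active = z-score of at least 1.8 in each of two replicates, scored against plate mean and spread of sample wells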;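 also: positive z means more ATP and so rescue of galactose-driven cybrid death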); conditions: complex I mutant cybrid cells, 72 h, stronger effect = higher value
# [7] = growth inhibition, single agent or in combination, cell-based, chromothripsis tumors, cisplatin or BGB combos (AID 1671449; in the data active = inhibition above about 80%;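 also: cells exposed for 96 hours; 0% = vehicle DMSO and 100% = killing by high DMSO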); conditions: LFS_MB_P medulloblastoma cells
# [8] = growth inhibition, single agent and combos, cell-based, chromothripsis tumors, cisplatin or BGB combos (AID 1671450; in the data active = inhibition above about 80%;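 also: cells exposed to compound for four days; 0% = vehicle DMSO and 100% = cell killing by high DMSO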); conditions: HDN33 neuroblastoma cells, stronger effect = higher value
# [9] = growth inhibition, single agents and combos, ICB984, cell-based, cisplatin or BGB combos, synergistic combos for chromothripsis tumors (AID 1671451); conditions: ICB984 medulloblastoma cells, drug combinations, stronger effect = higher value;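 also: cells exposed for 96 hours before readout; 0% = vehicle DMSO and 100% = killing by high DMSO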
# [10] = growth inhibition, single agents and combos, LFS_MB_1R, cell-based, cisplatin or BGB combos, synergistic combos for chromothripsis tumors (AID 1671452; in the data active = inhibition above about 80%;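 also: cells exposed for 96 hours before readout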); conditions: LFS_MB_1R medulloblastoma cells, stronger effect = higher value
# [11] = growth inhibition, single agents and combos, HTB85, cell-based, BGB or cisplatin IC20 combos, synergistic combos for chromothripsis tumors (AID 1671453; in the data active = inhibition above about 80%;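 also: cells exposed for 96 hours before readout; 0% = vehicle DMSO and 100% = high DMSO killing control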); conditions: HTB85 osteosarcoma cells, drug combinations, stronger effect = higher value
# [12] = growth inhibition, single agents and combos, CRL2098, cell-based, BGB or cisplatin IC20 combos, synergistic combos for chromothripsis tumors (AID 1671454; in the data active = inhibition above about 80%;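 also: cells exposed for 96 h before readout; 0% = vehicle DMSO and 100% = killing by high DMSO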); conditions: CRL2098 osteosarcoma cells, drug combinations, stronger effect = higher value
# [13] = growth inhibition, single agents and combos, HD-MB03, cell-based, BGB or cisplatin IC20 combos, synergistic combos for chromothripsis tumors (AID 1671455; in the data active = inhibition above about 83%;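 also: 0% = vehicle DMSO and 100% = high DMSO as cytotoxic control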); conditions: HD-MB03 medulloblastoma cells, stronger effect = higher value
# [14] = growth inhibition, single agents and combos, UWB1.289, cell-based, BGB or cisplatin combos, synergistic combos for chromothripsis tumors (AID 1671456; in the data active = inhibition above about 80%;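 also: cells exposed to compound for four days; 0% = vehicle DMSO and 100% = killing by high DMSO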); conditions: UWB1.289 ovarian carcinoma cells, stronger effect = higher value
# [15] = growth inhibition, single agents and combos, LFS_MB_2R, cell-based, cisplatin combos, synergistic combos for chromothripsis tumors (AID 1671457; in the data active = inhibition above about 80%;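 also: cells exposed to compound for four days before readout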); conditions: LFS_MB_2R medulloblastoma cells, stronger effect = higher value
# [16] = growth inhibition, MDA-MB-436, cell-based, BGB or cisplatin combos, synergistic combos for chromothripsis tumors (AID 1671458); conditions: MDA-MB-436 breast carcinoma growth inhibition, drug combinations, stronger effect = higher value;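 also: cells exposed for 96 hours; 0% = vehicle DMSO and 100% = killing by high DMSO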
# [17] = UWB1.289_BRCA1 ovarian cancer growth, cell-based, BGB or cisplatin combinations (AID 1671459; in the data active = inhibition above about 80%); conditions: UWB1.289 BRCA1 ovarian carcinoma, drug combinations, stronger effect = higher value
# [18] = drug combination toxicity in non-malignant astrocytes – cell-based, BGB or cisplatin IC20 combos, cytotoxicity control for chromothriptic childhood tumor combination screen (AID 1671460; in the data active = inhibition above about 80%;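 also: cells exposed to compounds for 96 hours before viability readout; 0% = vehicle and 100% = killing control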); conditions: Human astrocytes, viability inhibition, drug combinations, at 0.5 µM, stronger effect = higher value
# [19] = BT084 cell growth, single and combined drugs, ICGC_MB145, cisplatin and BGB IC40 combos (AID 1671461; in the data active = inhibition above about 80%;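 also: cells exposed to drugs for 96 hours; 0% = vehicle DMSO and 100% = high DMSO full killing control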); conditions: BT084 medulloblastoma cells, drug combinations, stronger effect = higher value
# [20] = RCMB18 cell growth, single agent and combined, cisplatin and BGB IC40 combos (AID 1671462; in the data active = inhibition above about 80%;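 also: cells exposed to compound for four days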); conditions: RCMB18 medulloblastoma cells, stronger effect = higher value
# [21] = CRL1545 cell growth, single agent and combined, cisplatin and BGB IC20 combos (AID 1671464; in the data active = inhibition above about 80%;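 also: cells exposed to compound for 96 hours before readout; 0% = vehicle DMSO and 100% = high DMSO killing control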); conditions: CRL1545 osteosarcoma cells, stronger effect = higher value
# [22] = viability loss with induced miR-34 in A549 – imaging, A549 dox-inducible miR-34, nuclei and caspase counts, primary screen (AID 1347080;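 active = compounds whose cell count with miR-34 switched on is under 0.7 times the count with it off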); conditions: A549 miR-34 inducible, Hoechst nuclei count, 48 h
# [23] = compounds altering circadian rhythm period length – cell-based, LOPAC library, luminescence reporter (AID 2774); conditions: circadian reporter cells, at 7 µM, actives lie on both sides;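 also: values are relative to mean of DMSO wells on each plate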
# [24] = compounds altering viability of human ES cells (AID 493140); conditions: human embryonic stem cell survival screen; stronger effect = higher value;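 also: cells exposed to compounds for four days before counting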
# [25] = chitosan synthesis blockers in C. neoformans – flow cytometry, Cibacron Brilliant Red staining (AID 1347148); conditions: Cryptococcus neoformans chitosan, stronger effect = lower value; at 10 µM unless noted;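 also: compound exposure lasted three days at 37 degrees C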
# [26] = measured here: combination with BGB IC40, at 0.05 µM
# [27] = measured here: with BGB IC20 combination, at 0.5 µM
# [28] = measured here: with cisplatin IC20 combination, at 0.5 µM
# [29] = measured here: combination with cisplatin, at 0.5 µM
# [30] = measured here: combination with cisplatin, at 5 µM
# [31] = stronger effect = lower value, cell number ratio, induced over uninduced
# [32] = measured here: relative caspase fold change +Dox/-Dox
# [33] = measured here: total cells with miR-34 induction, stronger effect = lower value
# [34] = measured here: total cells without miR-34 induction
structure (smiles),measurement,setting,value
O=C(Nc1ccncc1)c1cc([N+](=O)[O-])ccc1Cl,inhibition,[1],0% (inactive)
same,fluorescence ratio (interference),[2],1 (inactive)
same,remaining activity,[3],127% (inactive)
same,outcome,[4],inactive
same,z-score,"[5]; MELAS cybrid survival, CellTiter-Glo 48 h, stronger effect = higher value",0.0073 (inactive)
same,z-score,"[5]; Rieske KO mouse fibroblast survival, CellTiter-Glo 72 h",-0.438
same,z-score,[6],-1.12 (inactive) and -0.63 (inactive)
same,inhibition,"[7]; at 0.5 µM, stronger effect = higher value",-6.15% (inactive)
same,inhibition,"[7]; measured here: combination with BGB IC20, at 0.005 µM",-50.3%
same,inhibition,"[7]; measured here: combination with BGB IC40, at 0.005 µM",-79.8%
same,inhibition,[7]; [26],-56.1%
same,inhibition,"[7]; measured here: combination with cisplatin, at 0.5 µM, stronger effect = higher value",-30.4%
same,inhibition,"[7]; measured here: combination with cisplatin, at 5 µM, stronger effect = higher value",-22.9%
same,inhibition,"[8]; BGB combo, at 5 µM",-13.6%
same,inhibition,[8]; at 0.5 µM,1.6% (inactive)
same,inhibition,"[8]; cisplatin combo, at 5 µM",3.19%
same,inhibition,[8]; [27],-13.6%
same,inhibition,[8]; [28],24.4%
same,inhibition,"[8]; single agent, at 5 µM",-14.1%
same,inhibition,"[9]; BGB IC20 combo, at 0.005 µM",-18%
same,inhibition,"[9]; BGB IC40 combo, at 0.005 µM",-35.6%
same,inhibition,"[9]; BGB IC40 combo, at 0.05 µM",0.746%
same,inhibition,[9]; at 0.5 µM,-34.7% (inactive)
same,inhibition,"[9]; cisplatin combo, at 0.05 µM",-4.27%
same,inhibition,"[9]; cisplatin combo, at 0.5 µM",-45.9%
same,inhibition,"[9]; cisplatin combo, at 5 µM",-23.5%
same,inhibition,"[9]; measured here: 5 uM single agent, at 5 µM",-11.4%
same,inhibition,[10]; at 0.5 µM,-23.9% (inactive)
same,inhibition,[10]; [26],-37.5%
same,inhibition,[10]; [29],-9.6%
same,inhibition,[10]; [30],54.5%
same,inhibition,[11]; at 0.5 µM,-15.1% (inactive)
same,inhibition,"[11]; measured here: with BGB IC20, at 0.5 µM",-10.2%
same,inhibition,"[11]; measured here: with BGB IC20, at 5 µM",1.89%
same,inhibition,"[11]; measured here: with cisplatin IC20, at 0.5 µM",-20.9%
same,inhibition,"[11]; measured here: with cisplatin IC20, at 5 µM",-16.5%
same,inhibition,"[11]; single agent, at 5 µM",-8.5%
same,inhibition,[12]; at 0.5 µM,-65.5% (inactive)
same,inhibition,"[12]; measured here: combination with BGB at IC20, at 0.5 µM",-72.7%
same,inhibition,"[12]; measured here: combination with cisplatin at IC20, at 0.5 µM",-82.6%
same,inhibition,[13]; at 0.5 µM,-11.5% (inactive)
same,inhibition,"[13]; measured here: combo with BGB at IC20, at 0.5 µM",-10.4%
same,inhibition,"[13]; measured here: combo with cisplatin at IC20, at 0.5 µM",-13.5%
same,inhibition,[14]; at 0.5 µM,-6.23% (inactive)
same,inhibition,"[14]; measured here: inhibition with BGB combination, at 0.05 µM",-27.4%
same,inhibition,"[14]; measured here: inhibition with cisplatin combination, at 0.05 µM",-17%
same,inhibition,[15]; at 0.5 µM,-23.4% (inactive)
same,inhibition,[15]; [29],-14.6%
same,inhibition,[15]; [30],-37.5%
same,inhibition,[16]; at 0.5 µM,-25.3% (inactive)
same,inhibition,"[16]; measured here: BGB combination, at 0.5 µM",-15.4%
same,inhibition,"[16]; measured here: BGB combination, at 5 µM",-30%
same,inhibition,"[16]; measured here: cisplatin combination, at 0.5 µM",-47.1%
same,inhibition,"[16]; measured here: cisplatin combination, at 5 µM",-23.8%
same,inhibition,"[17]; BGB combination, concentration series, at 5 µM",-19.1%
same,inhibition,[17]; at 0.5 µM,-17.7% (inactive)
same,inhibition,"[17]; cisplatin combination, concentration series, at 5 µM",-9.35%
same,inhibition,[18],-9.91% (inactive)
same,inhibition,[18]; measured here: combo with BGB IC20,0.843%
same,inhibition,[18]; measured here: combo with cisplatin IC20,-18.4%
same,inhibition,[19]; at 0.5 µM,-26.5% (inactive)
same,inhibition,"[19]; cisplatin combination, at 0.5 µM",-23.3%
same,inhibition,"[19]; cisplatin combination, at 5 µM",-134%
same,inhibition,"[19]; measured here: BGB IC40 combination 0.05 uM, at 0.05 µM",-33.5%
same,inhibition,"[19]; single agent, at 5 µM",23.7%
same,inhibition,[20]; at 0.5 µM,-25.9% (inactive)
same,inhibition,"[20]; cisplatin combo, at 5 µM",23.7%
same,inhibition,"[20]; measured here: BGB IC40 combination, at 0.05 µM",-24.6%
same,inhibition,[20]; [29],-52.5%
same,inhibition,"[20]; single agent, at 5 µM",-3.16%
same,inhibition,[21]; at 0.5 µM,6.35% (inactive)
same,inhibition,[21]; [27],-12.9%
same,inhibition,[21]; [28],14.6%
same,inhibition,"[21]; single agent, at 0.05 µM",-34.7%
same,inhibition,"[21]; single agent, at 5 µM",-4.08%
c1ccc(C(NCCNC(c2ccccc2)c2ccccc2)c2ccccc2)cc1,inhibition,[1],-4% (inactive)
same,fluorescence ratio (interference),[2],1 (inactive)
same,remaining activity,[3],112% (inactive)
same,fold change,[22]; [31],0.972 (inactive) and 0.853 (inactive)
same,fold change,[22]; [32],0.809 and 1.79
same,cell count,[22]; [33],5830 and 5710
same,cell count,[22]; [34],5990 and 6700
same,outcome,[4],inactive
same,z-score,[6],-1.29 (inactive) and -0.705 (inactive)
Cn1cnc2c(NCc3ccccc3)nc(NCCO)nc21,period change,[23],0.235 h (inactive)
same,survival,[24],92.8 (inactive)
same,inhibition,[1],-2% (inactive)
same,fluorescence ratio (interference),[2],0.9 (inactive)
same,remaining activity,[3],120% (inactive)
same,fold fluorescence,[25],4.59 [at 167.6 µM] (inactive)
same,outcome,[4],inactive
same,z-score,[6],0.355 (inactive) and 0.005 (inactive)
Cc1ccc([N+](=O)[O-])cc1S(=O)(=O)N(C)C,inhibition,[1],0% (inactive)
same,fluorescence ratio (interference),[2],1 (inactive)
same,remaining activity,[3],93.4% (inactive)
same,fold change,[22]; [31],0.957 (inactive) and 0.856 (inactive)
same,fold change,[22]; [32],1.62 and 1.47
same,cell count,[22]; [33],9070 and 7620
same,cell count,[22]; [34],9480 and 8900
same,outcome,[4],inactive
same,z-score,[6],0.32 (inactive) and -0.31 (inactive)
